Assay outcomes: PubChem BioAssay, National Center for Advancing Translational Sciences (NCATS)
HepG2 viability: HepG2 cytotoxicity, counter-screen for TGF-b inhibitors; HepG2 CAGA-GFP viability, ATP luminescence, 18 h; AID 588856; 410,000 compounds, 0.76% hits; Potency, µM (top dose mostly 46.1 µM), for inactives: at the top dose activity change, negative = cytotoxicity, hits mostly cytotoxic; further: potency means the concentration at half of the fitted maximal effect
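HepG2 CAGA-GFP cells (1000/well, DMEM with 1% FBS) received compound, then TGF-beta at 500 pg/mL final, and were incubated 18 hours at 37 degrees C. Viability was read by CellTiter-Glo luminescence. Media-only wells were set as complete cell-killing and DMSO as no toxicity.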
DT40 TDP1 CPT: growth inhibition of DT40 Tdp1-/-;hTDP1 cells with camptothecin (screen for TDP1 inhibitors); 420,000 compounds, 12% hits; Potency, µM (top dose mostly 46.2 µM), without a hit: top-dose activity change, negative = growth inhibition, hits mostly inhibitors; chicken DT40 Tdp1-/-;hTDP1 cells + 20 nM CPT, ATP luminescence, 48 h; further: potency means the concentration at half of the fitted maximal effect; on the % scale 0 is the no-effect control and ±100 the full control effect; nearly all actives have a fitted effect of over 55% in size
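Cell growth measured by CellTiter-Glo luminescence after a minimum 48 h, 37 C compound exposure with 20 nM CPT in Tdp1-knockout DT40 cells stably expressing hTDP1, seeded 400/well; qHTS titration format.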
IL1B secr inh: inflammasome signaling inhibition, IL-1 beta readout. THP-1 LPS/ATP IL-1B secretion, AlphaLISA, 16 h; active compounds read low. activity change, % at 57.5 µM. 360,000 compounds, 4.7% hits; in the data active means activity change below about -50%; inconclusive means mostly about -30% to -49%; further: on the % scale 0 is the no-effect control and ±100 the full control effect
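THP-1 cells pretreated 1 hr with compounds (up to 57.5 uM final), then stimulated with LPS (250 ng/mL final) plus ATP (1.25 mM final); secreted IL-1B measured by AlphaLISA after 16 hr, decreased signal indicating inhibition.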
TDP1 inh: blocks human tyrosyl-DNA phosphodiesterase 1 | recombinant TDP1, AlphaScreen DNA substrate cleavage | Potency, µM (highest dose often 130 µM), for inactives: at the highest dose activity change, negative = inhibition, most hits filed as inhibitors | 350,000 compounds, 0.28% hits | AID 485290; further: potency means the concentration at half of the fitted maximal effect; on the % scale 0 is the no-effect control and ±100 the full control effect; nearly all actives have a fitted effect of over 40% in size
Target sequence (Q9NUW8 whole entry, looked up): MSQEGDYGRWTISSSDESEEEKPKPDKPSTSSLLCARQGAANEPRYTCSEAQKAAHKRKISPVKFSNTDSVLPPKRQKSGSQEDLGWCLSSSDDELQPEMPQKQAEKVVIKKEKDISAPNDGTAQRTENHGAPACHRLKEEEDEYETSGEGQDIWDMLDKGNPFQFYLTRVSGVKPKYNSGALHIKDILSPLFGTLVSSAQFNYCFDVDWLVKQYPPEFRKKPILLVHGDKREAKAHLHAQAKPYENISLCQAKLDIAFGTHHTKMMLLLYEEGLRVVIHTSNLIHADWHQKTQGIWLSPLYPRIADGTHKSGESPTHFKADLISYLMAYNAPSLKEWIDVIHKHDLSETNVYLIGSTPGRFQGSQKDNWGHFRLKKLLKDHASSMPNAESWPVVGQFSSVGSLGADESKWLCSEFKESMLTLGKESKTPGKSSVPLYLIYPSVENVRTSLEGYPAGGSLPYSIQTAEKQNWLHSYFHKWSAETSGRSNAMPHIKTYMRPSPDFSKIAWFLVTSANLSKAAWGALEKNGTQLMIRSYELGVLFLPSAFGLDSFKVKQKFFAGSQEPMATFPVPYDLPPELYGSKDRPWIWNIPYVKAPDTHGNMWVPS
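Enzyme-compound mixtures sat 15 min at room temperature, followed by a 5 min reaction with 15 nM final substrate and 10 min with AlphaScreen beads. Recombinant human Tdp1 was used at 1 nM final.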
TGFb inhibitor: TGF-b pathway inhibition; HepG2 CAGA-GFP TGF-b/SMAD3 reporter, GFP fluorescence, 18 h; TGF-beta stimulated, 500 pg/mL final; Potency, µM (series often up to 46.1 µM), without a hit: top-dose activity, negative = inhibition, hits mostly inhibitors; 410,000 compounds, 1.2% hits; further: potency means the concentration at half of the fitted maximal effect; on the % scale 0 is the no-effect control and ±100 the full control effect; nearly all actives have a fitted effect of over 65% in size
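HEPG2 CAGA-GFP, 1000 cells/well; 2 h settle, 37 C; cpd via pin tool; TGF-b 500 pg/mL final; 18 h, 37 C; GFP imaging ex488/em500-530; %Activity normalised to -TGF-b and +DMSO controls; CRC fit, curve class.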
DT40 TDP1 no CPT: qHTS for Inhibitors of human tyrosyl-DNA phosphodiesterase 1 (TDP1): qHTS in cells in absence of CPT; DT40 Tdp1-/- hTDP1 cells, no CPT, ATP luminescence, 48 h; Potency, µM (highest dose often 46.2 µM), for inactives: at the top dose activity change, negative = growth inhibition, most hits filed as inhibitors; 420,000 compounds, 15% hits; further: potency means the concentration at half of the fitted maximal effect; on the % scale 0 is the no-effect control and ±100 the full control effect; nearly all actives have a fitted effect of over 55% in size
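Readout: luminescence from CellTiter-Glo after 30 min in the dark at RT. Cells: DT40 Tdp1-/- with stable hTDP1, 400/well. Exposure: compounds alone, ≥48 hr, 37 °C.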
Active calls of the source: *; i = inactive; ? = inconclusive; nt = not tested or not shown; [ ] = remark or other dose. A selection: hits, their analogues and other compounds. The true share with any hit is near 19%. Unless noted, the call rests on the fitted dose curve; in most records, active means well fitted curve in the direction sought with a large enough effect; inconclusive means small, poorly fitted or top-dose-only effect, or another doubt; inactive means no such curve, though single readings can be large; an effect the other way counts as inactive or inconclusive.

SMILES	HepG2 viability	DT40 TDP1 CPT	IL1B secr inh	TDP1 inh	TGFb inhibitor	DT40 TDP1 no CPT
COc1ccc(NC(=O)COC(=O)CN2C(=O)C3CCCCC3C2=O)cc1OC (centres undefined)	-1%	-12%	7	2%	-4%	-18%
COc1ccc(-c2nc3c(c4c2C[C@H](c2ccccc2)OC4)CN(S(=O)(=O)c2ccc(Cl)c4nonc24)CC3)c(C)c1	nt	nt	nt	4%[21 µM]	nt	nt
COc1ccc(C(=O)NCCCN2CCCC2=O)cc1	-1%	-3%	30	4%	-6%	-2%
CN(C)c1ncnc2c1ncn2[C@H]1CN(Cc2ccncc2)C[C@@H](CO)O1	-18%	-27%	28	nt	-7%	?
COc1ccc(NC(=O)CCS(=O)(=O)c2nc(-c3ccc4c(c3)OCO4)cc(C(F)(F)F)n2)cc1OC	-21%	?	nt	6%	-8%	?
COC(=O)[C@]12CCCCC=C1N(Cc1ccc3c(c1)OCO3)C(=O)[C@H](CC(=O)NCCCCc1ccccc1)C2	nt	?	-55*	nt	nt	?
Cc1cc(C)nc(SCC(=O)NN=C2CCCC2)n1	7%	?	1	0%	0%	21µM*
O=C(NC(=S)Nc1nc2c(ccc3ccccc32)s1)c1cccs1	0%	?	0	3%	-15%	15µM*
CC(c1ccon1)N(C)C(=O)CCc1nnc(Cc2ccc(-c3ccccc3)cc2)o1 (centres undefined)	-14%	?	-19	9%	-19%	?
Cc1cccc(C)c1NC(=S)N=Nc1c(O)n(C)c2ccc(S(=O)(=O)N3CCOCC3)cc12	-24%	2.6µM*	2	0%	-6%	4.1µM*
O=C(NNC(=S)Nc1ccccc1)c1ccc2ncccc2c1	8%	0%	-11	5%	10%	-24%
Cc1cc(C)n(-c2ccc(C(=O)O)cc2)n1	-20%	-10%	i	-4%	-2%	-22%
CCOc1ccc(NC(=O)CN2C(=O)COc3ccc(Cl)cc32)cc1	-1%	?	2	1%	9%	-6%
CCOc1ccc(S(=O)(=O)N2CCN(C(=S)NCc3ccccc3)CC2)cc1	-2%	21µM*	33	6%	?	?
Cc1ccc(C(=O)NNC(=O)Cn2nnc3ccccc32)cc1	11%	1%	1	6%	10%	9%
C#CCOc1c(Cl)cc(/C=N/NC(N)=S)cc1OCC	16%	?	24	3%	0%	10µM*
CC1=CC(C)(C)Nc2ccc(Cc3ccc4c(c3)C(C)=CC(C)(C)N4)cc21	-19%	21µM*	-6	14%	?	21µM*
CCOC(=O)CCn1nc(C)c2c(C)n(-c3ccccc3)nc2c1=O	1%	3%	nt	3%	nt	-7%
CN(Cc1ccccc1)c1nc(-c2ccc([N+](=O)[O-])cc2)nc2ccccc12	-5%	18µM*	-25	-6%	-6%	?
COc1cc(OC)c(NC(=O)NCc2ccc3c(c2)CCN3C(=O)c2ccccc2)cc1Cl	7%	?	nt	8%	?	-21%
CC1CCCCN1C(=O)CSc1nc(C2CC2)nc2c1cnn2-c1ccccc1 (centres undefined)	7%	?	-91*	9%	2%	?
CCOc1ccc(Oc2ccccc2NC(=O)C2=COCCO2)cc1	-23%	16µM*	-2	0%	0%	?
N=c1nc2n(cc1F)C1OC(CO)C(O)C1O2 (centres undefined)	-6%	0.13µM*	33	nt	-13%	0.13µM*
Cc1cccc(/C=N/Nc2ccc3ccccc3n2)c1	-68%	-78%	-75*	2%	?	29µM*
Cc1ccc(OC(C)C(=O)N2CCCc3ccccc32)cc1 (centres undefined)	-17%	?	-8	3%	-6%	26µM*
SMILES	HepG2 viability	DT40 TDP1 CPT	IL1B secr inh	TDP1 inh	TGFb inhibitor	DT40 TDP1 no CPT
CC(C)(C)c1ccc(CC(=O)N2CCC2(C)C(=O)NCc2ccc3c(c2)OCO3)cc1 (centres undefined)	-21%	?	-12	nt	17%	?
Cc1cc(=O)[nH]c(SCC(=O)NN(c2ccccc2)c2ccccc2)n1	-9%	-21%	0	1%	-9%	-1%
C=CCOc1c(Br)cc(/C=C2/C(=O)ON=C2C)cc1OC	-1%	?	-1	nt	0%	?
CC(C)C(=O)OC/C(O)=C(\C#N)c1nc2ccccc2[nH]1	-1%	4%	80	8%	14%	-8%
CCOc1ccccc1NC(=O)C(C)N(c1ccccc1)S(C)(=O)=O (centres undefined)	0%	?	nt	nt	7%	?
Cc1cc(C)c(-c2cc(NC(=O)CSc3nncn3C)n(-c3ccccc3)n2)cc1C	-21%	18µM*	-13	2%	-2%	21µM*
CC(=O)Nc1ccc(S(=O)(=O)Nc2ccc3c(c2)CCC3)cc1	-10%	-75%	-3	3%	-20%	13µM*
C[C@H]1NCc2cc(-c3ccc4c(=O)c(C(=O)O)cn(C5CC5)c4c3OC(F)F)ccc21	nt	-23%	nt	nt	nt	-14%
Cc1sc2nc(SCC(=O)NCc3ccco3)n(Cc3ccccc3)c(=O)c2c1C	-22%	?	17	7%	-4%	?
CC(C)c1ccc(NC(=O)CN2C(=O)NC3(CCCCCCC3)C2=O)cc1	7%	21µM*	-5	1%	-4%	21µM*
COc1ccccc1C1OC2=C(Nc3ccc([N+](=O)[O-])cc3N2)C1=O (centres undefined)	0%	13µM*	-6	5%	-25%	13µM*
CCOc1ccc(Cl)cc1-c1cc(C(=O)Nc2cc(OC)ccc2OC)[nH]n1	-4%	?	9	nt	13%	23µM*
CCCNC(=O)c1cc(C2CCCCN2S(=O)(=O)c2cccc3cccnc23)on1 (centres undefined)	-12%	?	6	nt	?	-21%
CCOC(=O)c1ccc(N=Cc2nc3ccccc3n2C)cc1	11%	?	-14	-4%	1%	18µM*
CC[C@H](C)[C@H](NC(=O)[C@H](Cc1ccc(O)cc1)NC(=O)[C@H](Cc1cnc[nH]1)NC(=O)[C@H](CCCNC(=N)N)NC(=O)[C@H](CC(C)C)NC(=O)[C@H](C)NC(=O)[C@H](CO)NC(=O)[C@H](Cc1ccc(O)cc1)NC(=O)[C@H](Cc1ccc(O)cc1)NC(=O)[C@H](CCCNC(=N)N)NC(=O)[C@H](C)NC(=O)[C@H](CC(C)C)NC(=O)[C@H](CC(=O)O)NC(=O)[C@H](CCC(=O)O)NC(=O)[C@H](C)NC(=O)[C@@H]1CCCN1C(=O)[C@H](C)NC(=O)[C@H](CC(=O)O)NC(=O)[C@H](CCC(=O)O)NC(=O)CNC(=O)[C@@H]1CCCN1C(=O)[C@H](CC(N)=O)NC(=O)[C@H](CC(=O)O)NC(=O)[C@@H]1CCCN1C(=O)[C@H](CCCCN)NC(=O)[C@@H](N)CO)C(=O)N[C@@H](CC(N)=O)C(=O)N[C@@H](CC(C)C)C(=O)N[C@H](C(=O)N[C@H](C(=O)N[C@@H](CCCNC(=N)N)C(=O)N[C@@H](CCC(N)=O)C(=O)N[C@@H](CCCNC(=N)N)C(=O)N[C@@H](Cc1ccc(O)cc1)C(N)=O)[C@@H](C)O)[C@@H](C)CC	nt	nt	nt	11%	nt	nt
COc1ccccc1C(=O)Nc1nnc(S(=O)(=O)N2CCN(c3ccc(F)cc3)CC2)s1	-10%	?	110	6%	-8%	?
